Results filed as inconclusive are left out. Unmarked numbers belong to inactive results. The source made the active and inactive calls. Calls follow the shape of the dose curve; as a rule, active = well fitted inhibition curve with a large enough effect; inconclusive = small, poorly fitted or top-dose-only effect; inactive = no such curve, though single readings can be large or run the other way.
Assay: qHTS for Inhibitors of the Aldehyde Dehydrogenase Family (ALDH1A2, ALDH1A3, ALDH2, ALDH3A1) (AID 2061307); also: nearly all actives have a fitted effect of over 50% in size; as to Potency: test system not described further here
Settings: ALDH inhibition qHTS; series mostly up to 50.3 µM; activity change, negative = inhibition: at the top concentration
% is scaled to controls: 0 for no effect and ±100 for the full control effect; potency is read from the fitted curve at half-maximal effect.

| SMILES | Potency | activity change, negative = inhibition |
| --- | --- | --- |
| O=C(O)c1ccc(-n2cccc2/C=C2\SC(=O)N(Cc3ccc(Br)cc3)C2=O)cc1 | 5.04 µM (active) | – |
| N[C@@H](Cc1ccc(OS(=O)(=O)c2cccnc2)cc1)C(=O)N1CCN(c2ccccc2)CC1 | 5.65 µM (active) | – |
| COc1ccc(C2Nc3ccccc3C(=O)N2CCc2ccccc2)cc1COc1ccc(NC(C)=O)cc1 (stereo not given) | 5.65 µM (active) | – |
| C/C=C/C=C/C(O)=C1/C(=O)[C@]2(C)C3/C(=C(O)/C=C/C=C/C)C(=O)C4(C)C1[C@]1(C)O[C@@]4(O)[C@@]3(C)O[C@@]12O | – | -24.4% [at 34.4 µM] |
| N#Cc1ccc(CNc2nc(-c3ccccc3C(F)(F)F)nc3ccccc23)cc1 | 17.9 µM (active) | – |
| Cc1cc(NC(=O)c2ccc(NC(=O)Cc3ccc(Cl)c(Cl)c3)cc2)no1 | – | -25% |
| COc1ccc(C2Nc3ccccc3C(=O)N2Cc2ccccc2)cc1COc1ccc(NC(C)=O)cc1 (stereo not given) | 3.18 µM (active) | – |
| COC(=O)c1ccc(O)c2ncc(-c3ccc(C(=O)N4CCNCC4)cc3)cc12 | – | 35.3% |
| O=C(O)c1ccc(S(=O)(=O)N[C@H](Cc2ccc(O)cc2)C(=O)O)cc1 | – | -28.8% |
| N#Cc1nc(Nc2cccc(Cl)c2)nc(NC2CCCC2)n1 | 0.708 µM (active) | – |
| COc1cc(/C=C2\C(=O)Nc3ccccc32)ccc1O | – | -25.7% |
| Cc1ccc2nc3sc(C(=O)Nc4ccncc4)cc3cc2c1 | 11.3 µM (active) | – |
| CCCCN(C)C(=O)Cn1nc(-c2ccc(Cl)cc2)ccc1=O | – | -13.6% |
| NC(=O)C1CCN(c2nc(-c3ccccc3N)cs2)CC1 | 7.12 µM (active) | – |
| CN(Cc1ccco1)c1ncnc2ccc(-c3ccoc3)cc12 | – | -19.1% |
| COc1cccc(CNc2ccc(S(=O)(=O)Nc3ccc(C)nc3)cc2)c1O | – | -20.1% |
| O=C(OCC#CCSc1nnc(-c2cccc3ccccc23)o1)c1ccc(Br)cc1 | – | -2.7% |
| O=C(O)c1ccc(-n2cccc2/C=C2\SC(=O)N(Cc3ccc(F)cc3)C2=O)cc1 | 7.98 µM (active) | – |
| NC(=O)C1CCN(c2nc(-c3ccccc3[N+](=O)[O-])cs2)CC1 | 12.7 µM (active) | – |
| CC(C)Oc1cccc(-c2cnc(N3CCC(C(N)=O)CC3)s2)c1 | – | -22.1% |

| SMILES | Potency | activity change, negative = inhibition |
| --- | --- | --- |
| CC(C)(C)OC(=O)NCCOCCOCCOCCn1ncc2c1CCCC2NC(=O)c1ccccn1 (stereo not given) | – | -20.4% |
| CNc1sc(-c2cccc3ccccc23)nc1C(=O)OC | 15.9 µM (active) | – |
| Fc1cnc(-c2ccccc2C(F)F)nc1NCC1CCN(c2cnccn2)CC1 | – | -17.3% |
| Cc1ccc(-n2c(C)cc(-c3nnc4n3CCCCC4)c2C)cc1 | – | -15.3% |
| CC(=O)c1cccc(-c2csc(N3CCC(C(N)=O)CC3)n2)c1 | 11.3 µM (active) | – |
| COc1ccc(OCc2cc(C3Nc4ccccc4C(=O)N3Cc3ccccc3)ccc2OC)cc1 (stereo not given) | 5.65 µM (active) | – |
| COc1ccc(NC(=O)CN(C)C(=O)c2cc3c(s2)CCC3)cc1 | – | -2.32% |
| COc1ccc(C2Nc3ccccc3C(=O)N2Cc2ccccc2OC)cc1COc1ccc(NC(C)=O)cc1 (stereo not given) | 2.25 µM (active) | – |
| COc1cccc(CN2C(=O)c3ccccc3NC2c2ccc(OC)c(COc3ccc(NC(C)=O)cc3)c2)c1 (stereo not given) | 3.55 µM (active) | – |
| N#Cc1nc(-c2ccc(COc3ccccc3)o2)oc1N1CCN(c2ccccc2)CC1 | – | -43.4% [at 34.4 µM] |
| NCC(=O)Nc1cncc(-c2nn3c(=O)cc(N4CCNCC4)nc3s2)c1 | – | 64.2% |
| O=C(O)c1ccc(O)c2ncc(-c3ccc(C(=O)N4CCNCC4)cc3)cc12 | – | -23.9% |
| N#Cc1nc(Nc2ccc(F)cc2)nc(NC2CCCC2)n1 | 3.16 µM (active) | – |
| CC(=O)C1CCN(c2ncc(-c3cccc(N(C)C)c3)s2)CC1 | 5.65 µM (active) | – |
| COc1ccc(C2Nc3ccccc3C(=O)N2Cc2ccccn2)cc1COc1ccc(NC(C)=O)cc1 (stereo not given) | 6.31 µM (active) | – |
| O=C([C@H](Cc1ccc(O[S+](=O)([O-])c2cccnc2)cc1)N[S+](=O)([O-])c1cccc2cnccc12)N1CCN(c2ccccc2)CC1 | – | 0% |
| OCc1ccc(-c2ccc3ncnc(NCCc4cnc[nH]4)c3c2)o1 | – | 1.34% |
| CC(=O)N1CCc2cc(-c3nc(NC(=O)Cc4ccc5c(c4)OCO5)sc3C)ccc21 | 2.01 µM (active) | – |
| COc1ccc(C2Nc3ccccc3C(=O)N2C2CCCC2)cc1COc1ccc(NC(C)=O)cc1 (stereo not given) | 1.59 µM (active) | – |
| CN(CC(=O)O)c1ncnc2ccc(-c3ccc4c(c3)OCO4)cc12 | – | -23.8% |

From PubChem BioAssay (NCATS)
